Bioassay records deposited in PubChem BioAssay by several laboratories.
MEX-5 binding: MEX-5 zinc finger RNA-binding disruptors – biochemical, C. elegans, fluorescence polarization, MLPCN library, primary screen. Zinc finger protein mex-5 (Caenorhabditis elegans), Q9XUB2. MEX-5/FITC-TCR2 RNA binding; active compounds read low. activity score (negative = inhibition of binding), % at 10 µM. 0.38% of 300,000 active. AID 1832, 2009;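 active = inhibition past about -25% in most replicates, and total fluorescence under double the plate's negative control median, limit read from the data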;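 also: 0% = DMSO and -100% = 5 µM competing unlabeled TCR2 RNA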
GLD-1 RNA inh: GLD-1/TGE RNA complex disruptors, primary screen, biochemical, fluorescence polarization. Female germline-specific tumor suppressor gld-1 (Caenorhabditis elegans), Q17339. purified GLD-1 + fluorescein TGE RNA. inhibition, % at 5.96 µM. 0.44% of 320,000 active. AID 2280, 2010;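 active = percent inhibition above a per-plate cutoff, the plate mean of test compounds plus 3 SD, cut at about 30% in these data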;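 also: 0% = DMSO wells with GLD-1 and probe and 100% = wells lacking GLD-1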
Target sequence (Q17339 whole entry, looked up): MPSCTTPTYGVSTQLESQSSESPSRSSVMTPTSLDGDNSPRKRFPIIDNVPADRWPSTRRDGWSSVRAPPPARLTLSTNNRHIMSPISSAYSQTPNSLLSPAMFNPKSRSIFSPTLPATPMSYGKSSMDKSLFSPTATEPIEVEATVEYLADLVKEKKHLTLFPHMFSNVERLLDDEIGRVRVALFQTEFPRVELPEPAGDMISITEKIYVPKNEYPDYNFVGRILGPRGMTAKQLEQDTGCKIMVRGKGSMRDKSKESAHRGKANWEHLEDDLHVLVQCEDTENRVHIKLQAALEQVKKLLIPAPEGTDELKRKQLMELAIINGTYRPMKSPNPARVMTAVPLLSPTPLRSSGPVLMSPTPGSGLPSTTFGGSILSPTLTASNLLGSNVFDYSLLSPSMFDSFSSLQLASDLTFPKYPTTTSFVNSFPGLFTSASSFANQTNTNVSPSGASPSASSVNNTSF
eLon inh: inhibitors of E. coli Lon protease, primary screen, biochemical, fluorescence polarization | P0A9M0 | purified E. coli Lon protease | inhibition, % at 7.94 µM | 0.42% of 360,000 active | AID 602123, 2011; in the data active = inhibition above about 13%, passing the limit was not always enough;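 also: 0% = enzyme with probe and DMSO and 100% = no enzyme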
EBV gp42 block: Epstein-Barr virus gp42 inhibitors, primary screen, biochemical, uHTS, fluorescence polarization. 0.42% of 220,000 active. inhibition, % (tested at 21.74 µM). Fluorescence polarization binding assay, mP read-out. Glycoprotein 42 (Epstein-Barr virus (strain AG876)), Q1HVG2; in the data active = inhibition above about 50%
Bcl-xL primary: inhibitors of human Bcl-xL, primary screen, biochemical, fluorescence polarization, HTS; 0.7% of 320,000 active; Bcl-2-like protein 1 (Homo sapiens), Q07817; inhibition, % at 10.9 µM; GST-Bcl-xL / FITC-Bim BH3 peptide fluorescence polarization;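 active = inhibition above the mean of all tested compounds plus 3 SD, cutoff set per campaign, cut at about 30% in these data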;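 also: 0% = DMSO wells and 100% = unlabeled Bim-BH3 peptide competitor; inhibitors lower millipolarization by displacing the labeled peptide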
eLon confirm: E. coli Lon protease inhibitor retest, confirmation, biochemical, fluorescence polarization; 31% of 1,400 active; purified E. coli Lon; shares compounds with eLon inh; inhibition, % at 7.94 µM; in the data active = inhibition above about 16%;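 also: 0% = enzyme with probe and DMSO and 100% = no enzyme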
The depositor's hits bear a star; ? = inconclusive; . = no result given. An excerpt weighted towards active compounds, which were near 1.3% of everything screened.

SMILES	MEX-5 binding	GLD-1 RNA inh	eLon inh	EBV gp42 block	Bcl-xL primary	eLon confirm
CC(C)C[C@@H](CNC(=O)OC(C)(C)C)NC(=O)c1nc[nH]c1C(=O)N[C@@H](CC(C)C)C(=O)CNC[C@H](CC(C)C)NC(=O)c1nc[nH]c1C(=O)N[C@@H](Cc1c[nH]c2ccccc12)C(=O)OC(C)(C)C	.	0	10	.	.	.
O=C(C1CCC(=O)N(C2CC2)C1)N(CCO)Cc1ccccc1 (stereo unspecified)	-1	-3	47*	.	5	0
Cc1ccc(N=Cc2cccc(O)c2O)c(C)c1	0	7	9	-17	27	.
CC(C)(C)OC(=O)NCc1ccc(NC(=O)c2nc[nH]c2C(=O)NCCCNC(=O)c2[nH]cnc2C(=O)Nc2ccc(CNC(=O)OC(C)(C)C)cc2)cc1	.	-1	4	.	.	.
CCCNC(=O)c1ccc2c(=O)c(O)c(-c3ccc(OC)cc3)[nH]c2c1	-6	7	172*	-18	9	112*
N=C1/C(=C/c2coc3ccccc3c2=O)C(=O)N=C2SC(c3ccco3)=NN12	?	-35	-326	45	-26	.
COCCCn1c(O)c(/C=C2\N=C(C#N)C(=Nc3ccc(C)cc3)O2)sc1=S	5	-16	-38	-18	-34	.
CCn1c(SCC(=O)Nc2ccc(N3CCOCC3)cc2)nnc1-c1ccco1	1	-3	27*	.	3	2
Cc1cc(C)n2nc3nc4c(cc3c2n1)CCCC4	-6	38*	56*	2	111*	13
Cc1cccc(C)c1NC(=O)C1CCN(S(C)(=O)=O)CC1	3	0	40*	.	7	5
Cc1cc(C)n2nc(C)c(-c3ccccc3)c2n1	0	5	22*	.	9	-14
O=C(/C=C/NCc1cccnc1)c1ccc(-c2ccccc2)cc1	1	-4	-6	.	-9	.
Cc1ccc(-c2nnn(CC(=O)N(c3ccc(F)cc3)C(C(=O)NC3CCCC3)c3ccncc3)n2)o1 (stereo unspecified)	-1	-3	18*	.	0	-13
CC(C)c1cc(C(=O)N/N=C/c2c[nH]c3ccccc23)n[nH]1	-1	-1	25*	-3	6	-8
O=C(Nc1cccc(S(=O)(=O)N2CCCCCC2)c1)C1CC(=O)N(c2ccc3c(c2)OCCO3)C1 (stereo unspecified)	0	1	22*	.	-6	-14
COc1cccc(C2C3CN(C)CC=C3C(C#N)=C(N)C2(C#N)C#N)c1OC (stereo unspecified)	-67*	78*	53*	78*	116*	16*
O=C1N(Cc2ccccc2)CC2(Br)COCOC12O (stereo unspecified)	.	.	5	.	.	.
Cn1c(N2CCN(C(c3ccccc3)c3ccccc3)CC2)nc2c1c(=O)[nH]c(=O)n2C	0	-5	24*	.	4	16*
Cc1c(N)cc(N)cc1C(=O)O	-49*	128*	61*	-5	145*	14
CC1CCCCN1CCNC(=O)c1cnn2ccccc12 (stereo unspecified)	-4	2	14*	-16	5	-36
COc1ccc(CN(C)C(=O)CSc2nnc(C3CC3)n2C2CC2)cc1	.	.	-7	.	.	.
O=c1oc2cc(O)c(Cl)cc2c2ccccc12	-1	9	-2	-2	3	.
CC(C)OCCCNC(=O)c1ccc(Br)cc1	0	-1	6	4	2	.
Cc1cc(Br)cn2c(Cc3ccsc3)c(-c3ccccc3)nc12	.	.	24*	.	.	3
O=C1c2ccccc2C(O)N1Cc1ccc2c(c1)OCO2 (stereo unspecified)	-1	3	15*	-11	3	-1
SMILES	MEX-5 binding	GLD-1 RNA inh	eLon inh	EBV gp42 block	Bcl-xL primary	eLon confirm
N#Cc1cccc(NC(=O)c2cc(C3CCCCN3C(=O)c3cccs3)on2)c1 (stereo unspecified)	.	.	15*	.	.	-3
CCOc1ccc(-n2c(Cc3cc(=O)[nH]c(=O)[nH]3)nnc2SCC(=O)OC)cc1	-3	7	16*	-28	6	13
Oc1cc(CNC2CCCCC2)c(O)cc1CNC1CCCCC1	.	.	45*	.	.	17*
Cc1cc(Br)ccc1OCC(=O)NNC(=O)c1cnccn1	-8	-4	71*	-15	2	-7
Cc1cccc(C)c1NC(=O)CSc1ncnc2[nH]ncc12	.	0	-8	.	.	.
O=C1S/C(=C/c2ccc(N3CCOCC3)o2)C(=O)N1Cc1ccc(F)cc1	-1	-114	-130	-39	-72	.
CCOC(=O)C1=C(C)NC(=O)CC1c1ccccc1 (stereo unspecified)	-2	-1	-3	-1	3	.
CCn1ncc(Br)c1C(=O)Nc1c(C)nn(Cc2c(F)c(F)c(F)c(F)c2F)c1C	.	.	1	.	.	.
OCCC1CN(Cc2ccsc2)CCN1C1CCCC1 (stereo unspecified)	2	8	20*	-9	2	3
CCN(CC)CCCN1C=C2C(=O)C(C)(OC(=O)CCc3ccccc3)C(=O)C=C2C=C1c1ccc(C#N)cc1 (stereo unspecified)	-3	4	0	14	20	.
O=C(CN1C(=O)CCC1=O)Nc1cccc2c1C(=O)NC2=O	-1	1	-2	4	6	.
COc1cccc(NC(=O)COC(=O)C2CC3CCCC(C2)C3=O)c1 (stereo unspecified)	.	-8	7	.	-3	.
O=C(COC(=O)c1ccc([N+](=O)[O-])s1)Nc1ccc(Cl)cn1	-1	1	-2	-6	17	.
O=C(NCCc1ccc(F)cc1)c1ccncc1	0	6	19*	.	-4	-11
CCOc1ccc(C2Nc3ccccc3NC3=C2C(=O)CC(C)(C)C3)cc1OC (stereo unspecified)	0	3	29*	.	1	-2
COc1ccc(C2Nc3ccccc3NC3=C2C(=O)CC(C)(C)C3)cc1 (stereo unspecified)	-2	7	64*	.	5	10
CCOc1nc(N2CCCCC2)nc(-n2cc(-c3ccccc3)nn2)n1	-1	7	16*	-8	4	-1
N#CC(C#N)=C1C=C2C=C(N3CCCCCC3)CCC2CC1 (stereo unspecified)	?	.	151*	-91	.	-95
CC(NC(=O)c1ccccc1Cl)c1nnc(SCC(=O)Nc2ccc(C(=O)O)cc2)n1C (stereo unspecified)	0	4	29*	-12	-1	-15
CCOc1ccc(S(=O)(=O)N(C)CC(=O)NCc2ccccn2)cc1	1	1	-1	.	0	.
Cc1ccc(CNC(=O)c2ccc3c(=O)c(O)c(-c4ccc(C)cc4)[nH]c3c2)cc1	-1	2	0	-16	2	.
CC1(C)CC(=O)C2=C(C1)OC(N)=C(C#N)C2c1cc2c(cc1[N+](=O)[O-])OCO2 (stereo unspecified)	-56*	141*	104*	94*	186*	80*
